Screens from PubChem BioAssay.
Shown are actives, neighbours in structure and some others; about 28% of the full set was active somewhere.
CYP2C9 activ – human CYP2C9 activators, primary screen, biochemical, luminescence; recombinant CYP2C9, luciferin-H conversion; hits give high values; factor 1 = untreated enzyme, 0 = blocked; activation factor at 5 µM; hit rate 1.4% among 96,000; AID 1024, 2008;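 active = activation factor of 2 or more for CYP2C9 at a 5 µM dose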;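 also: 0 = sulfaphenazole-blocked wells and 1 = vehicle-only wells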
CYP2C9 inh – blockers of cytochrome P450 2C9 activity – biochemical, luminescence, ADME assay, primary screen | P11712 | CYP2C9 Supersomes, luciferin-H conversion | inhibition, % at 5 µM | hit rate 20% among 96,000;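 active = blocking of liver enzyme CYP2C9 beyond about 50% at 5 µM, limit read from the data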
Pyk2 oligo antag – antagonists of Pyk2 self-association, primary screen, Q293 cells, FERM NanoBiT luminescence, HTS; hits give low values; z-score (the deposit names both 25 µM and 10 µM); hit rate 0.83% among 99,000; Protein-tyrosine kinase 2-beta (Homo sapiens), Q14289; AID 1347419, 2020;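 active = Z-score of -3 or lower, scaled per plate to the spread of control and sample wells; inactive = z-score above -3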;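 also: negative z-score means lost luminescence so less FERM oligomerization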
Target sequence (Q14289 whole entry, looked up): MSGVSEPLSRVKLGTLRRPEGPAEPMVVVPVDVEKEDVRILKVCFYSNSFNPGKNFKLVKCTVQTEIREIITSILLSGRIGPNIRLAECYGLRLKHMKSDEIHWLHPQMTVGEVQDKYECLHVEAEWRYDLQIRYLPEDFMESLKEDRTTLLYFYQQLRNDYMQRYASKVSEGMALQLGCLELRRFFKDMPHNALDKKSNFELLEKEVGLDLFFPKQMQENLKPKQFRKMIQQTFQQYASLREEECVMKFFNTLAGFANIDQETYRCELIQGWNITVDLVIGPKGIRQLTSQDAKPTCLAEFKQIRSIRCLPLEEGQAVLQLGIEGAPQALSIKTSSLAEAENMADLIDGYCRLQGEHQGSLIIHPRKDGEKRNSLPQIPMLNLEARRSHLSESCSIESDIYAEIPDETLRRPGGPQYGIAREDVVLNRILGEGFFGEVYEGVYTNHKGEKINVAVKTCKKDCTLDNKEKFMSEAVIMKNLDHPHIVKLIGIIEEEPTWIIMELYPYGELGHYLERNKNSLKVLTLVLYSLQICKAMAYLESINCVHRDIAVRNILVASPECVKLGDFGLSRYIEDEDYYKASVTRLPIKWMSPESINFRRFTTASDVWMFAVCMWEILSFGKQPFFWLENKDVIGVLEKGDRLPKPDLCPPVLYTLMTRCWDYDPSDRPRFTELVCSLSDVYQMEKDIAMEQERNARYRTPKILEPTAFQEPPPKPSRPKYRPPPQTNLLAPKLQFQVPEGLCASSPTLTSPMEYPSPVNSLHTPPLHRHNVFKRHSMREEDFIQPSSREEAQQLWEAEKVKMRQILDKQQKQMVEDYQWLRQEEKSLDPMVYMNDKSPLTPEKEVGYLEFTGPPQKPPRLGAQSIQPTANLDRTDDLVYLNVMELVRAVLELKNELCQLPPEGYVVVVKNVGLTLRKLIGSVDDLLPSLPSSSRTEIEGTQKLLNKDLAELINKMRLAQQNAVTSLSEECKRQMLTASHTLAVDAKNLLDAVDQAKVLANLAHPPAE
CYP2C19 act – human CYP2C19 activators, primary screen, biochemical, luminescence | 96,000 tested, under 10 active | recombinant CYP2C19, luciferin-H EGE luminescence; hits give high values; 0 = fully inhibited enzyme, 1 = untreated enzyme | Cytochrome P450 2C19 (Homo sapiens), P33261 | activation factor at 5 µM | AID 1025, 2008;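 active = activation factor of at least 2 at 5 µM in the primary screen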;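 also: 0 = wells with 2.5 mM tranylcypromine and 1 = vehicle-only wells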
CYP2C19 inh – blockers of cytochrome P450 2C19 activity – biochemical, luminescence, ADME assay, primary screen | inhibition, % at 5 µM | hit rate 21% among 96,000 | CYP2C19 Supersomes, luciferin-H EGE luminescence, 30 min | AID 778, 2007;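 active = CYP2C19 inhibition above a set limit at 5 µM in the primary screen, cut at about 50% in these data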;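 also: plate controls were negative control wells for no effect and 2.5 mM tranylcypromine positive control for full effect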
* = called active by the depositor; . = no result shown.

SMILES	CYP2C9 activ	CYP2C9 inh	Pyk2 oligo antag	CYP2C19 act	CYP2C19 inh
Cc1ccc(NC(=O)CSc2n[nH]c(-c3ccncc3)n2)cc1	0.1	94*	-0.71	0.4	62*
COc1ccc(S(=O)(=O)N2CCC(n3cnc4cc(C(F)(F)F)ccc43)CC2)cc1	0.5	47	0.09	0.3	74*
Cc1cc(-c2nnc3sc(-c4ccc(Cl)cc4Cl)nn23)n[nH]1	1	2	-0.55	0.9	8
Cc1[nH]c2ccccc2c1/C=C(\C#N)S(=O)(=O)c1ccccc1	0.3	67*	-2.9	0.8	20
CCOC(=O)C1=C(C)OC(N)=C(C#N)C1c1cc(F)ccc1F (stereo not drawn)	0.5	47	0.26	0.2	83*
Cc1ccccc1OCCn1c(=O)sc2ccccc21	.	.	-1.8	.	.
O=C(CCN1C(=O)c2ccccc2C1=O)NCc1ccncc1	0.7	26	-0.07	0.7	34
COC(=O)CN1C2(C#N)CCCCC2CC2CCCCC21C#N (stereo not drawn)	1.2	-20	0.26	1.2	-16
CCOC(=O)C1CCN(C(=O)Nc2ccc3nc(-c4ccco4)c(-c4ccco4)nc3c2)CC1	0.2	75*	-1.2	0.3	71*
O=C1CC(SC(=Nc2ccccc2)Nc2ccccc2)C(=O)N1c1cccc(Cl)c1 (stereo not drawn)	0.6	43	-2.4	0.7	29
CC(C)NC(=O)CCNC(=O)c1ccc(F)cc1	.	.	1.1	.	.
CCOC(=O)C1CCN(S(=O)(=O)c2cccc3nonc23)CC1	0.1	88*	0.17	0.3	72*
O=[N+]([O-])c1ccc(N(c2ccccc2)c2ccccc2)cc1	0.5	51*	-0.2	0.7	26
O=C(Nc1ccc(F)c(F)c1)c1ccc2c(c1)OCO2	0.5	49	0.08	0.1	94*
Cn1c(=O)oc2cc(S(=O)(=O)NCc3ccncc3)ccc21	0.2	81*	1	0	98*
Cc1cc(C)cc(N(CC(=O)NCC2CCCO2)C(=O)CN2C(=O)COc3ccccc32)c1 (stereo not drawn)	0.5	49	0.08	0.8	21
CCOC(=O)C1=C(C)NC2=C(C(=O)C(C(=O)OCC)C(c3ccc(OC)cc3)C2)C1c1ccccn1 (stereo not drawn)	0.7	29	-0.97	0.7	29
CCCC1=C(C(=O)OCC)C(c2ccccc2OC)NC(=O)N1 (stereo not drawn)	0.8	22	-1.4	0.7	29
COc1cccc(N/C=C(\C#N)c2ccc(OCCCF)cc2)c1	0.6	42	0.36	0.9	14
O=C(O)c1ccc(-n2nnnc2SCc2ccccc2)cc1	0.7	35	0.12	1.2	-24
Cc1ccc(NC(=O)C2C3C=CC4(CN(Cc5cccnc5)C(=O)C24)O3)cc1 (stereo not drawn)	0.9	10	.	0.9	13
Cc1cc(NC(=O)COn2nnc3ccc(Cl)cc32)no1	0.2	77*	1	0.6	36
O=C(COc1ccc(Cl)cc1)Nc1ccc(N2CCN(C(=O)c3ccco3)CC2)cc1	0.7	32	-1.2	0.5	51*
O=C1CC(c2ccco2)CC(O)=C1C=Nc1cc(Cl)ccc1O (stereo not drawn)	0.3	73*	0.14	0.6	38
Cc1ccc(-c2nc3cc(C)ccc3o2)cc1	0.8	21	-0.14	0.4	59*
SMILES	CYP2C9 activ	CYP2C9 inh	Pyk2 oligo antag	CYP2C19 act	CYP2C19 inh
CC(C)(C)C(=O)NC(=S)Nc1cc(C(F)(F)F)ccc1N1CCOCC1	0.1	94*	-1.4	0	96*
O=C(Nc1ccc2c(c1)N(Cc1ccccc1)C(=O)c1ccccc1S2)NC1CC1	0.2	76*	-3.1*	0.1	87*
CN(C)c1ccc(NC(=O)CN2CCN(CC(=O)Nc3ccc(F)cc3)CC2)cc1	0.9	5	0.02	0.9	13
Cc1cc2c(c(=O)o1)C(CC(C)C)C(C#N)=C(N)O2 (stereo not drawn)	0.4	63*	1.6	0.8	24
COc1cc(CNCCc2c[nH]c3ccccc23)ccc1OCc1ccccc1F	0.9	11	0.3	0.6	37
COc1ccc(Cl)cc1NC(=O)NC(C)c1ccncc1 (stereo not drawn)	0.1	92*	0.12	0	97*
Cc1cc(C)n(-c2nc3ccccc3[nH]c2=O)n1	.	.	0.26	.	.
Cc1ccc2c(c1)C1CCCC3C1N2CC(=O)N3Cc1ccccc1 (stereo not drawn)	0	100*	.	0	99*
COC(=O)NC1CSCC1OC(=O)c1ccc(Br)cc1 (stereo not drawn)	.	.	-1	.	.
O=C1CC(C(=O)N(CC2CCCO2)C(C(=O)NC2CCCCC2)c2ccncc2)CS1 (stereo not drawn)	.	.	-0.63	.	.
COc1ccccc1S(=O)(=O)Cc1ccc(C(=O)NCCN2CCCCCC2)o1	1.1	-7	.	1.2	-17
COc1ccc(N(CC(=O)NC(C)C)S(=O)(=O)c2ccc(NC(C)=O)cc2)cc1	0.1	93*	-0.06	0.1	88*
O=C(O)CCNc1ccc2c(c1)OCCO2	1	0	0.41	1	2
Cc1ccccc1-n1c(SCc2c(C)noc2C)nnc1-c1c[nH]c2ccccc12	0.9	8	-3.5*	1	4
O=C(NCc1ccco1)C1CN(S(=O)(=O)c2ccccc2)CCN1S(=O)(=O)c1ccccc1 (stereo not drawn)	0.5	50*	1	0.4	56*
Cc1ccc(C(=O)Nc2ccon2)cc1S(=O)(=O)N1CCCCCC1	0.8	20	-0.34	0.1	88*
CN(C)c1ccc(/C=C2\SC(=S)N(Nc3ncc(C(F)(F)F)cc3Cl)C2=O)cc1	1.2	-18	-3.4*	1	2
O=C(COc1ccccc1)Nc1ccccc1N1CCN(c2ccc(F)cc2)CC1	0.9	8	-0.89	1	-4
O=C(O)C1CCCN(S(=O)(=O)c2ccc(Br)cc2)C1 (stereo not drawn)	1.2	-23	2.4	1.1	-13
CC(C)OC(=O)CC12CN(C)CC(CC(=O)OC(C)C)(CN(C)C1)C2=O	1.1	-10	-0.25	1.2	-16
COc1cc(C)c(S(=O)(=O)NCc2cccs2)cc1C	0.3	66*	-0.31	0	99*
CCO/C(C)=N/n1c2nc3ccccc3nc2c2c(=O)n(Cc3ccccc3Cl)c(C)nc21	0.5	53*	-0.92	0.8	23
Cn1cc(/C(Cc2ccccc2)=N\O)c2ccccc21	0.9	10	-2.1	0.4	59*
CCOC(=O)c1ccccc1NC(=O)c1c(O)c2ccccc2n(CC)c1=O	0.9	9	-1.4	1.1	-5
CC(C#N)On1c(SC(C)C#N)nc2ccccc2c1=O (stereo not drawn)	0.7	30	-0.16	0.9	11
Fc1c(F)c(C(F)(F)F)c(F)c(F)c1N/N=C\c1cccs1	0.9	5	-1.8	1	2
CCCC(=O)CN1C(=O)C2(OCCO2)c2ccccc21	0.9	11	-0.01	0.9	6
CCOC(=O)N1CCN(c2cc(=O)n(-c3ccc(OCC)cc3)c(=O)[nH]2)CC1	1	-3	1.2	1	2
